Only some compounds are listed: those with a hit (about 18% of all), similar ones and a draw of the others.
TDP1 cell noCPT – qHTS for Inhibitors of human tyrosyl-DNA phosphodiesterase 1 (TDP1): qHTS in cells in absence of CPT | Potency, µM (titrated, usually from 46.2 µM), for the others: at the top dose activity change, negative = growth inhibition, most hits filed as inhibitors | actives 15% (n = 420,000) | DT40 Tdp1-/- hTDP1 cells, no CPT, ATP luminescence, 48 h; also: potency is read from the fitted curve at half-maximal effect; nearly all actives have a fitted effect of over 55% in size
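DT40 Tdp1-/-;hTDP1 cells, no CPT (DMSO vehicle only), 400 cells/well; compounds pin-transferred; ≥48 hr, 37 °C; CellTiter-Glo 30 min RT dark, luminescence read.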
RORg inh – inhibitors of mouse ROR gamma transcriptional activity; AID 2551; actives 5.4% (n = 310,000); P51450; Potency, µM (doses to about 53.6 µM), without a hit: top-dose activity change, negative = inhibition, usual class: inhibitors; Drosophila S2 Gal4-RORgamma UAS-luciferase reporter, 20 h; also: potency is read from the fitted curve at half-maximal effect; nearly all actives have a fitted effect of over 60% in size
Target sequence (P51450 whole entry, looked up, the tested form may be a part): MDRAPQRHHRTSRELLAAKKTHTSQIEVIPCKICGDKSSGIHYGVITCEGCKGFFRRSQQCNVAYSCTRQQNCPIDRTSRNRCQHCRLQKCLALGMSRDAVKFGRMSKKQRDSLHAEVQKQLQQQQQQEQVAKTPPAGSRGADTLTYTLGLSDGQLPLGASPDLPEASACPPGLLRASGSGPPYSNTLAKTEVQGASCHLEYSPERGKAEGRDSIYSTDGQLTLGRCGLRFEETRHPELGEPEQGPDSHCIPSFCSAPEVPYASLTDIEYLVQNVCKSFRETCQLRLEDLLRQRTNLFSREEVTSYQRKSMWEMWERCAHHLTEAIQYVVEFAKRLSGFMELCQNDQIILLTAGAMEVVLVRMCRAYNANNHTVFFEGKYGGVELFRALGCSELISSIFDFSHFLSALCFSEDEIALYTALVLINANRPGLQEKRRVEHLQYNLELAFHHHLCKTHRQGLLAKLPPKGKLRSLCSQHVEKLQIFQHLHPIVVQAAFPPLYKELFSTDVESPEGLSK
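Stably transfected Drosophila Schneider cells are the test system, with ROR gamma fused to Gal4 and luciferase under UAS control; luminescence is read after 20 hr of 700 uM copper sulfate induction at ambient temperature.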
Gal4-VP16 FLuc – inhibits Gal4-VP16 luciferase reporter, ROR gamma counter-screen; Potency, µM (highest dose often 53.6 µM), for inactives: at the top dose activity, negative = inhibition, most hits filed as inhibitors; AID 2546; Drosophila S2 Gal4-VP16 UAS-luciferase, luminescence, 20 h; actives 3.5% (n = 310,000);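 also: Gal4-VP16 expression switched on by copper sulfate through the metallothionein promoter; potency is read from the fitted curve at half-maximal effect; nearly all actives have a fitted effect of over 50% in size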
DT40 TDP1 CPT – DT40-hTDP1 cell growth loss with CPT | chicken DT40 Tdp1-/-;hTDP1 cells + 20 nM CPT, ATP luminescence, 48 h | Potency, µM (top dose mostly 46.2 µM), without a hit: top-dose activity change, negative = growth inhibition, actives largely listed as inhibitors | actives 12% (n = 420,000); also: potency is read from the fitted curve at half-maximal effect; nearly all actives have a fitted effect of over 55% in size
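Chicken DT40 Tdp1-/- cells complemented with human TDP1, 400 cells/well, exposed to compounds plus 20 nM camptothecin for at least 48 h at 37 C; viability read as ATP content by CellTiter-Glo luminescence.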
LDHA block – blocks human lactate dehydrogenase A | activity change, % (values are at about 110 or 230 µM) | purified LDHA, NADH/diaphorase-resazurin fluorescence; hits give low values | P00338 | actives 0.15% (n = 480,000) | AID 1347041; in the data active = activity change below about -30%; inconclusive = mostly about -25% to -30%;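 also: plate controls were DMSO wells for no effect and wells without enzyme for full effect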
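Human LDH5 at 2 nM final in Tris HCl pH 7.4 with 0.06 mM NADH and 0.2 mM pyruvate, reacted 5 minutes at room temperature. Remaining NADH coupled via diaphorase/resazurin; resorufin fluorescence read at 0 and 20 minutes, normalized to enzyme-free and DMSO wells.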
IL-1B inflam inh – blocks inflammasome-driven IL-1 beta release; THP-1 LPS/ATP IL-1B secretion, AlphaLISA, 16 h; hits give low values; actives 4.7% (n = 360,000); activity change, % at 57.5 µM; in the data active = activity change below about -50%; inconclusive = mostly about -30% to -49%
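Secreted IL-1B measured by AlphaLISA bead assay after 16 h compound exposure of THP-1 cells; compounds (final up to 57.5 uM) added 1 h before LPS (250 ng/mL) and ATP (1.25 mM) stimulation; lower signal means less secretion.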
* marks the source's active call; other numbers are inactive results; ? = inconclusive; · = no result shown; [ ] = dose if it differs, or a comment. Unless noted, calls follow the shape of the dose curve; as a rule, active = well fitted curve in the direction sought with a large enough effect; inconclusive = small, poorly fitted or top-dose-only effect, or another doubt; inactive = no such curve, though single readings can be large; an effect the other way counts as inactive or inconclusive. Unless noted, % is scaled to controls: 0 for no effect and ±100 for the full control effect.

SMILES	TDP1 cell noCPT	RORg inh	Gal4-VP16 FLuc	DT40 TDP1 CPT	LDHA block	IL-1B inflam inh
COc1cc(/C=C2/SC(=S)N(Cc3ccccc3)C2=O)cc(Cl)c1O	13µM*	?	?	16µM*	-3	15
Cc1c(C(=O)NCc2cccc(C(F)(F)F)c2)sc(=O)n1Cc1ccccc1F	26µM*	·	·	?	-4	-3
COc1ccccc1/C=C/C(=O)N1CCc2cc(OC)c(OC)cc2C1C (stereo unspecified)	?	17%	-4%	?	0	-70*
CC(=Nc1ccccc1)C1=C(O)C(Cc2ccccc2)NC1=O (stereo unspecified)	0.0058µM*	·	·	0.012µM*	-17	24
CC(Oc1ccc(F)cc1F)C(=O)NN (stereo unspecified)	·	·	·	·	0	·
O=C(Nc1cccc(S(=O)(=O)N2CCCCC2)c1)c1ccc2ccccc2n1	21µM*	?	?	29µM*	-3	-14
CCOc1ccc2nc(N3CCCC(C(=O)Nc4ccc(OC)cc4)C3)sc2c1 (stereo unspecified)	12µM*	·	·	15µM*	-1	·
CCc1cc(C(=O)N2CCCC(C(=O)c3cccc(OC(C)C)c3)C2)n(C)n1 (stereo unspecified)	18µM*	?	-3%	16µM*	-4	24
O=C(/C=C/c1cccc(Cl)c1)c1nc2ccccc2[nH]1	9.2µM*	3.2µM*	?	12µM*	-1	-17
S=c1[nH]nc(-c2ccccc2Br)n1Cc1ccccc1	-2%	4.5µM*	6.3µM*	1%	-17	14
O=C(CN1CCN(Cc2ccc3c(c2)OCO3)CC1)Nc1ccc2c(c1)OCCO2	?	-1%	-6%	-2%	-14	15
O=C(c1ccco1)N1CCN(C(c2ccccc2Cl)c2nnnn2Cc2ccco2)CC1 (stereo unspecified)	?	?	?	16µM*	-3	-2
CCCCOc1ccc(C(=O)NCC(=O)N2CCN(Cc3ccc4c(c3)OCO4)CC2)cc1	13µM*	·	·	?	-8	-6
CS(=O)(=O)c1ccc(C(=O)NNC(=O)c2cc(-c3ccccc3)n[nH]2)cc1	-2%	·	·	-3%	7	1
CCC1CCCCN1C(=O)CSc1nc2c([nH]c3ccccc32)c(=O)n1C (stereo unspecified)	21µM*	?	-9%	18µM*	-2	19
CCCCCCCCSc1ccc(C(C)=O)cc1	·	·	·	·	0	·
COc1ccc(CNCc2c(C(=O)O)n(Cc3ccc(F)cc3)c3cc(C)ccc23)cc1OC	23µM*	·	·	21µM*	-1	·
COc1cccc(CN)c1OCC(C)C	·	·	·	·	1	·
CN(C(=O)CCc1nnc(-c2ccc(-c3ccccc3)cc2)o1)C1CCOCC1	13µM*	-28%	-13%	?	-12	5
Cc1ccc2oc(=O)c(/C=C(\O)c3cccs3)nc2c1	?	?	?	-20%	10	·
COC(=O)NCC(c1ccc2c(c1)OCO2)N1CCN(c2ccccc2)CC1 (stereo unspecified)	-25%	30%	2%	?	-12	14
N#Cc1c(-c2ccco2)cc(-c2ccc(F)cc2)nc1N	18µM*	23%	?	?	10	-2
COC(=O)/C(C#N)=C\c1cn[nH]c1C(C)(C)C	·	·	·	·	5	·
Brc1ccc(-c2noc(Cc3cccs3)n2)o1	·	·	·	·	9	·
Cc1cc(C)nc(-n2nc(C)c3c(C)c(C)c(C)nc32)n1	·	10µM*	-6%	·	·	·
SMILES	TDP1 cell noCPT	RORg inh	Gal4-VP16 FLuc	DT40 TDP1 CPT	LDHA block	IL-1B inflam inh
COc1ccc(-c2oc3ccc(OC)cc3c2C(=O)Nc2ccc(C(C)=O)cc2)cc1	·	·	·	·	5	·
CN(CC(=O)NC(N)=O)Cc1ccc(F)cc1F	·	·	·	·	5	·
CCN1CCN(c2nc3ccccc3nc2C(C#N)S(=O)(=O)c2ccc(OC)cc2)CC1 (stereo unspecified)	·	·	·	·	7	·
O=C(O)CCCCCCCCc1cn(Cc2ccc(C(=O)c3ccccc3)cc2)nn1	4.1µM*	-3%	0%	3.7µM*	-6	74
CCOC(=O)c1ccc(Oc2coc3cc(OC(=O)N(CC)CC)ccc3c2=O)cc1	·	·	·	·	2	·
O=C(Nc1ccc(NC(=O)c2cccs2)c(Cl)c1)c1ccco1	?	-20%	-14%	?	-2	-5
COc1cc(-c2nc3ccc(C)cn3c2Nc2ccc(Cl)cc2)ccc1O	18µM*	·	·	16µM*	7	·
CCCC(=O)N1CCC(C(=O)O)CC1	·	·	·	·	2	·
COc1ccc(/C=N/NC(=O)NC23CC4CC(CC(C4)C2)C3)c(OC)c1	23µM*	5%	7%	?	0	-69*
O=C(c1ccc(N2CCCN(Cc3ccc(Cl)cc3)C2=O)cc1)N1CCOCC1	·	·	·	·	-3	·
COc1cccc(-c2noc(-c3occc3Br)n2)c1	·	·	·	·	1	·
COc1cccc(CNC(=O)c2cc3c(=O)oc4ccc(C)cc4c3s2)c1	21µM*	·	·	?	3	·
Fc1ccc(-c2nc(CSc3ccc4c(c3)OCCO4)cs2)cc1	·	·	·	·	1	·
Cc1ccc2c(C)c(C(=O)N(C)C(C)c3ccncn3)oc2c1C (stereo unspecified)	-13%	0%	19%	-19%	-1	0
COc1ccc(-c2nc(SCC(=O)Nc3ccc4c(c3)OCCO4)c(-c3ccc(F)cc3)[nH]2)cc1OC	21µM*	·	·	?	6	·
CC(NC(=O)CNC(=O)c1cccs1)c1ccncc1 (stereo unspecified)	·	·	·	·	-1	·
Cc1sc2nc(CSc3ccccc3)nc(N3CCC(C(N)=O)CC3)c2c1C	21µM*	37%	-4%	?	1	-63*
Cc1cccc(NS(=O)(=O)c2ccc(-n3cccn3)cc2)c1C	7.3µM*	13%	2%	13µM*	-5	-7
Cc1ccc(C)c(C(=O)OCC(=O)NC2CCCC2)c1	·	·	·	·	2	·
Cc1ccc(OCc2n[nH]c(=S)n2C2CCCCC2)cc1	18µM*	1.4µM*	3.5µM*	29µM*	-2	37
CCOC(=O)N1CCN(C(=O)CN(c2cc(C)ccc2OC)S(C)(=O)=O)CC1	·	·	·	·	-4	·
CC(Sc1nnc(N2CCOCC2)n1-c1cccc(F)c1)C(=O)c1ccc(Br)cc1 (stereo unspecified)	·	·	·	·	1	·
CN(C)CCCNc1nc2cc(-c3cncnc3)sc2c(=O)n1C	-27%	·	·	-29%	1	-1
